# Reference: PubChem BioAssay (Tox21)
# Values without a mark were called inactive. Inconclusive results are not listed. Where a call stands in place of a potency, no number is given. The source made the active and inactive calls. Unless noted, calls come from the whole dose curve; as a rule, active = well fitted curve in the direction sought with a large enough effect in the repeat runs; inconclusive = weak or mixed curves; inactive = no such curve, though single readings can be large; an effect the other way counts as inactive or inconclusive.
# What was measured:
# [1] = qHTS assay for small molecule agonists of the p53 signaling pathway (AID 651631; calls by dose curve; note: nearly all actives have a fitted effect of over 15% in size; note: potency is the fitted concentration of half-maximal effect)
# Summary of the method: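 We treat p53RE-bla HCT-116 cells with compounds for 16 h at 37 °C, add LiveBLAzer B/G FRET substrate for 2 h at room temperature, and measure fluorescence intensity.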
# [2] = qHTS assay for small molecules that induce genotoxicity in human embryonic kidney cells expressing luciferase-tagged ATAD5 (AID 651632); note: nearly all actives have a fitted effect of over 15% in size
# Summary of the method: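 A rise in luciferase signal from ATAD5-tagged HEK293T cells marks genetic stress. Cells were exposed to compounds for 16 hr at 37C, 5% CO2, then luciferase was quantified after a 30 min room-temperature incubation with Amplite.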
# [3] = qHTS assay for small molecule agonists of the p53 signaling pathway - cell viability (AID 651633; calls by dose curve;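 note: p53RE-bla HCT reporter cells with a stable beta-lactamase p53 reporter; nearly all actives have a fitted effect of over 30% in size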)
# Summary of the method: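 p53RE-bla cells, seeded at 4,000 per well and rested 5 h at 37 C/5% CO2, received compounds in DMSO for 16 h at 37 C. CellTiter-Glo was then added, and luminescence was read after 30 min at room temperature to gauge cytotoxicity.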
# [4] = qHTS assay for small molecules that induce genotoxicity in human embryonic kidney cells expressing luciferase-tagged ATAD5 - cell viability (AID 651634; calls by dose curve; note: nearly all actives have a fitted effect of over 25% in size)
# Summary of the method: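 Cytotoxicity counter-readout: after 15.5 hr compound treatment at 37C, live-cell protease activity in ATAD5-luciferase HEK293T cells measured by CellTiter-Fluor fluorescence, 30 min development at 37C.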
# [5] = qHTS assay for small molecule disruptors of the mitochondrial membrane potential - cell viability (AID 720634; calls by dose curve;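 note: human HepG2 liver cancer cells; nearly all actives have a fitted effect of over 20% in size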)
# Summary of the method: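 Cytotoxicity was quantified from ATP content by CellTiter-Glo luminescence in the same wells as the MMP dye read-out. HepG2 (2,000 cells/well) were plated overnight and exposed to compounds for 1 hr at 37 C.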
# [6] = qHTS assay to test for compound auto fluorescence at 590 nm (red) in HepG2 cells (AID 720674)
# Summary of the method: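 Intrinsic compound fluorescence in the red window (Ex/Em 540/590 nm) is measured in attached HepG2 cells exposed for 1 hr, DMSO vehicle as baseline, benchmarked to Rose Bengal sodium.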
# [7] = qHTS assay to test for compound auto fluorescence at 460 nm (blue) in HEK293 cells (AID 720678); note: potency is the fitted concentration of half-maximal effect
# Summary of the method: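 HEK293 cells (2,000/well, medium with 10% dialyzed FBS) attached 4-5 hr, then exposed to compound overnight at 37C, 5% CO2. Blue fluorescence read at 405/460 nm, with triamterene as reference fluorophore.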
# [8] = qHTS assay to test for compound auto fluorescence at 590 nm (red) in HEK293 cells (AID 720679)
# Summary of the method: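 HEK293 cells (2,000/well, 10% dialyzed FBS) attached 4-5 hr, then dosed with compound or DMSO and incubated overnight at 37C, 5% CO2. Red fluorescence read at 540/590 nm, Rose Bengal sodium as reference fluorophore.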
# [9] = qHTS assay to test for compound auto fluorescence at 535 nm (green) in HEK293 cells (AID 720680)
# [10] = qHTS assay to test for compound auto fluorescence at 460 nm (blue) in HEK293 cell free culture (AID 720681); note: potency is the fitted concentration of half-maximal effect
# Summary of the method: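 Test compounds were pinned into cell-free culture medium (DMEM with 10% FBS) and fluorescence was read directly at Ex/Em 405/460 nm. Signals were expressed as fluorescence equivalents of triamterene, with DMSO vehicle as control.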
# [11] = qHTS assay to test for compound auto fluorescence at 590 nm (red) in HEK293 cell free culture (AID 720683)
# Summary of the method: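 Tox21 10K library compounds were pinned into cell-free DMEM with 10% FBS and fluorescence was read at excitation 540 nm. Activity is expressed as Rose Bengal sodium equivalency.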
# [12] = qHTS assay to test for compound auto fluorescence at 590 nm (red) in HepG2 cell free culture (AID 720684)
# Summary of the method: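 Readout: intrinsic compound fluorescence at 590 nm emission after 540 nm excitation, scaled to Rose Bengal sodium. Matrix was cell-free MEM with 10% FBS; DMSO vehicle wells served as control.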
# [13] = qHTS assay to test for compound auto fluorescence at 460 nm (blue) in HepG2 cell free culture (AID 720685); note: potency is the fitted concentration of half-maximal effect
# Summary of the method: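 Cell-free plates of MEM plus 10% FBS received 23 nL compound or DMSO vehicle; blue-channel (405/460 nm) intensity scored against triamterene as reference fluorophore.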
# [14] = qHTS assay to test for compound auto fluorescence at 460 nm (blue) in HepG2 cells (AID 720687); note: potency is the fitted concentration of half-maximal effect
# Summary of the method: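 Cells (2,000/well in MEM with 10% FBS) attached overnight at 37 C, then were exposed to compound or DMSO for 1 hr at 37 C, 5% CO2. Fluorescence read at Ex/Em 405/460 nm, expressed as triamterene-equivalent signal.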
# [15] = qHTS assay to test for compound auto fluorescence at 535 nm (green) in HepG2 cell free culture (AID 720686)
# [16] = qHTS assay for small molecule disruptors of the mitochondrial membrane potential (AID 720635); note: potency is the fitted concentration of half-maximal effect
# Summary of the method: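 HepG2 cells (2,000/well) attached overnight at 37C, then took compound for 1 hr at 37C, 5% CO2. Mito-MPS dye was added for 30 min; fluorescence was read at 490/535 nm (monomers) and 540/590 nm (aggregates).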
# [17] = qHTS assay to test for compound auto fluorescence at 535 nm (green) in HepG2 cells (AID 720675)
# [18] = qHTS assay to test for compound auto fluorescence at 535 nm (green) in HEK293 cell free culture (AID 720682)
# Summary of the method: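 Green-channel intensity (Ex/Em 485/535 nm) was recorded from compound-treated wells containing only DMEM with 10% FBS. Fluorescein provided the equivalency standard.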
# [19] = molecular target: Glucocorticoid receptor (Homo sapiens) (UniProt P04150); assay: qHTS assay to identify small molecule agonists of the glucocorticoid receptor (GR) signaling pathway (AID 720691; active = well fitted activation curve with a large enough effect in the signal ratio in the repeat runs, not every such curve was filed as active; the % refers to the signal ratio); conditions: GR-bla HeLa, beta-lactamase reporter ratio, 18 h; activation: at 62.4 µM (top of the series)
# Sequence of Glucocorticoid receptor (Homo sapiens) (P04150 whole entry, looked up): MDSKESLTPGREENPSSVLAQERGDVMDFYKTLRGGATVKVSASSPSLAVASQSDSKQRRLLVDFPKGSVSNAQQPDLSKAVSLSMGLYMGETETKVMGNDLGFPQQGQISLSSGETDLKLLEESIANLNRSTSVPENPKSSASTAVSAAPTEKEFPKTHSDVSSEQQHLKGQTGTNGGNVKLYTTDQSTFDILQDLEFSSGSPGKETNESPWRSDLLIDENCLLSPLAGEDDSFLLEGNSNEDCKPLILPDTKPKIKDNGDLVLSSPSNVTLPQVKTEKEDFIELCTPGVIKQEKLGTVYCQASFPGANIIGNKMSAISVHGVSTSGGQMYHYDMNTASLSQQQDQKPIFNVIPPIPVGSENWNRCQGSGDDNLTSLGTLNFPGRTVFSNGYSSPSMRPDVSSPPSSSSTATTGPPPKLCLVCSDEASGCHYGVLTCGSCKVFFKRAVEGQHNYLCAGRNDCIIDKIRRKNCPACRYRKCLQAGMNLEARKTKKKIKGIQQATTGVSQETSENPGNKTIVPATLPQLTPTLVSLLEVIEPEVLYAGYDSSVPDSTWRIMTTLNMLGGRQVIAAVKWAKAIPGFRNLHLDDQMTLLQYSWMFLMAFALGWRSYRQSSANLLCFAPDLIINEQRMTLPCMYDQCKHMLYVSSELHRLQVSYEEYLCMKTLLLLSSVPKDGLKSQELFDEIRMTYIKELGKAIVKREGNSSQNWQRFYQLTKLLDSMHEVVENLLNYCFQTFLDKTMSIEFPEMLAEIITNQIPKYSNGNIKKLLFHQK
# Summary of the method: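 Agonist-mode qHTS in HeLa cells stably expressing a glucocorticoid-response-element beta-lactamase reporter. Fluorescence intensity read with FRET substrate (2 h, room temperature) after 18 h compound treatment at 37 C.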
# [20] = molecular target: Glucocorticoid receptor (Homo sapiens) (UniProt P04150); assay: qHTS assay to identify small molecule antagonists of the glucocorticoid receptor (GR) signaling pathway (AID 720692; active = well fitted inhibition curve with a large enough effect in the signal ratio in the repeat runs, not every such curve was filed as active; the % refers to the signal ratio)
# Summary of the method: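 Inhibition of dexamethasone-driven (5 nM final) beta-lactamase expression was measured in GRE-reporter HeLa cells over 18 h at 37C. Fluorescence was read after 2 h with the B/G FRET substrate at room temperature.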
# Tags give direction and shape of the fitted curve or compound fluorescence and quenching.
compound,measurement,setting,value
CCCC[N+]1(C)CCCC1 (tested in a mixture with another compound),Potency,[1],inactive
same,Potency,[2],inactive
same,Potency,[3],inactive
same,Potency,[4],inactive
same,Potency,[5],inactive
same,outcome,[6],inactive
same,Potency,[7],inactive
same,outcome,[8],inactive
same,outcome,[9],inactive
same,Potency,[10],inactive
same,outcome,[11],inactive
same,outcome,[12],inactive
same,Potency,[13],inactive
same,Potency,[14],inactive
CN1CCc2cc3c(cc2C1O)OCO3 (configuration not stated),Potency,[1],61.5 µM (active)
same,Potency,[2],inactive
same,Potency,[3],inactive
same,Potency,[5],inactive
same,outcome,[6],inactive
same,Potency,[7],35.5 µM [fluorescent] (active)
same,outcome,[8],inactive
same,Potency,[10],39.8 µM (active)
same,outcome,[11],inactive
same,outcome,[12],inactive
same,Potency,[13],39.8 µM [fluorescent] (active)
same,Potency,[15],inactive
same,Potency,[14],39.8 µM [fluorescent] (active)
Oc1ccc(Cl)c(Cl)c1,Potency,[1],inactive
same,Potency,[2],inactive
same,Potency,[3],inactive
same,Potency,[4],inactive
same,Potency,[16],6.75 µM (active)
same,outcome,[6],inactive
same,Potency,[17],inactive
same,Potency,[7],inactive
same,Potency,[10],inactive
same,outcome,[18],inactive
same,outcome,[11],inactive
same,outcome,[12],inactive
same,Potency,[13],inactive
same,Potency,[15],inactive
same,Potency,[14],inactive
Cc1cccc(Cc2cnc[nH]2)c1C,Potency,[1],inactive
same,Potency,[2],inactive
same,Potency,[4],inactive
same,Potency,[5],inactive
same,Potency,[16],inactive
same,outcome,[6],inactive
same,Potency,[17],inactive
same,Potency,[7],inactive
same,outcome,[8],inactive
same,outcome,[9],inactive
same,Potency,[10],inactive
same,outcome,[18],inactive
same,outcome,[11],inactive
same,outcome,[12],inactive
same,Potency,[13],inactive
same,Potency,[15],inactive
same,Potency,[14],inactive
same,Potency,[19],inactive
same,Potency,[20],inactive
CCOP(=S)(NC(C)C)Oc1ccccc1C(=O)OC(C)C (configuration not stated),Potency,[1],inactive
same,Potency,[2],inactive
same,Potency,[3],inactive
same,Potency,[4],inactive
same,Potency,[16],27.3 µM (active)
same,Potency,[17],inactive
same,Potency,[7],inactive
same,outcome,[9],inactive
same,Potency,[10],inactive
same,outcome,[18],inactive
same,outcome,[11],inactive
same,outcome,[12],inactive
same,Potency,[13],inactive
same,Potency,[15],inactive
same,Potency,[14],inactive
same,Potency,[19],inactive
CCCCC/C=C\C/C=C\C/C=C\C/C=C\CCCC(=O)NCC(=O)O,activation,[1],-5.49% [at 8.3 µM]
same,activation,[2],-2.3% [at 8.08 µM]
same,"activity change, negative = cytotoxicity",[3],-17.5% [at 8.08 µM]
same,"activity, negative = cytotoxicity",[4],5.25% [at 8.08 µM]
same,"activity change, negative = cytotoxicity",[5],-7.39% [at 8.08 µM]
same,"fluorescence, relative to Rose Bengal",[6],-0.484% [at 3.72 µM]
same,"fluorescence, % of triamterene",[7],-0.0359% [at 3.72 µM]
same,"fluorescence, % of fluorescent control",[8],0.123% [at 3.72 µM]
same,"fluorescence, % of fluorescent control",[10],-0.0427% [at 3.72 µM]
same,"fluorescence, % of fluorescent control",[11],0.173% [at 3.72 µM]
same,"fluorescence, % of Rose Bengal",[12],0.0912% [at 3.72 µM]
same,"fluorescence, % of fluorescent control",[13],-0.0542% [at 3.72 µM]
same,"fluorescence, % of fluorescein control",[15],0.0024% [at 3.72 µM]
same,"fluorescence, % of fluorescent control",[14],-0.108% [at 3.72 µM]
same,activation,[19],0.54% [at 6.9 µM]
same,"activity change, negative = inhibition",[20],22.5% [at 7.04 µM]
CN,Potency,[1],inactive
same,Potency,[3],inactive
same,Potency,[4],inactive
same,Potency,[5],inactive
same,Potency,[16],inactive
same,outcome,[6],inactive
same,Potency,[7],inactive
same,outcome,[8],inactive
same,outcome,[9],inactive
same,Potency,[10],inactive
same,outcome,[18],inactive
same,outcome,[11],inactive
same,outcome,[12],inactive
same,Potency,[13],inactive
same,Potency,[14],inactive
same,Potency,[19],inactive
same,Potency,[20],inactive
CCOC(=O)CCN(SN(C)C(=O)Oc1cccc2c1OC(C)(C)C2)C(C)C,Potency,[1],inactive
same,Potency,[2],inactive
same,Potency,[3],inactive
same,Potency,[4],inactive
same,outcome,[6],inactive
same,Potency,[17],inactive
same,Potency,[7],inactive
same,outcome,[8],inactive
same,outcome,[9],inactive
same,Potency,[10],inactive
same,outcome,[11],inactive
same,outcome,[12],inactive
same,Potency,[13],inactive
same,Potency,[15],inactive
same,Potency,[14],inactive
same,Potency,[19],inactive
same,Potency,[20],inactive
